# Reference: PubChem BioAssay AID1159580 (chemical genetic matrix, 2015)
# In all, about 5,500 compounds went through this assay and about 2,000 (36%) were called active. Inconclusive results (about 18%) are left out. This is one part of the list. A number with no mark means an inactive call. Cut-off read from the data, not from the text of the source: active = normalized growth mostly below about 0.91 (no sharp cut-off); inconclusive = no clear call, values can overlap the other calls; inactive = mostly above about 0.92.
# Experiment: chemical genetic growth profiling, strain panel (AID 1159580);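 note: tested at 20 µM; growth read once vehicle control cultures reached saturation at 30 °C; 1 = growth at the plate median or of vehicle wells; lower values mean less growth of the strain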
# Settings: S. cerevisiae deletion strains, growth OD
compound,measurement,setting,value
Cc1ccc(-c2nn(-c3ccccc3)c(=O)c3ccccc23)cc1C,normalized growth,"locus YAL013W, strain DEP1, hits give low values",0.953
same,normalized growth,"locus YBR229C, strain ROT2, hits give low values",0.968
same,normalized growth,"locus YCL061C, strain MRC1, hits give low values",0.967
same,normalized growth,"locus YDL101C, strain DUN1, hits give low values",0.957
same,normalized growth,"locus YDR150W, strain NUM1, hits give low values",0.978
same,normalized growth,"locus YEL061C, strain CIN8, hits give low values",0.908 (active)
same,normalized growth,"locus YGR078C, strain PAC10, hits give low values",0.955
same,normalized growth,"locus YGR229C, strain SMI1, hits give low values",0.984
same,normalized growth,"locus YHR030C, strain SLT2, hits give low values",0.504 (active)
same,normalized growth,"locus YHR087W, strain rtc3, hits give low values",0.922
same,normalized growth,"locus YJL187C, strain SWE1, hits give low values",0.979
same,normalized growth,"locus YJR043C, strain POL32, hits give low values",0.998
same,normalized growth,"locus YJR075W, strain HOC1, hits give low values",0.908
same,normalized growth,"locus YKL190W, strain CNB1, hits give low values",0.977
same,normalized growth,"locus YLR039C, strain RIC1, hits give low values",0.634 (active)
same,normalized growth,"locus YLR058C, strain SHM2 (second series), hits give low values",0.967
same,normalized growth,"locus YLR085C, strain ARP6, hits give low values",0.736 (active)
same,normalized growth,"locus YLR262C, strain YPT6, hits give low values",0.629 (active)
same,normalized growth,"locus YML094W, strain GIM5, hits give low values",0.922
same,normalized growth,"locus YMR219W, strain ESC1, hits give low values",0.962
same,normalized growth,"locus YMR263W, strain SAP30, hits give low values",0.937
same,normalized growth,"locus YNL153C, strain GIM3, hits give low values",0.992
same,normalized growth,"locus YNL298W, strain CLA4 (second series), hits give low values",0.936
same,normalized growth,"locus YNL322C, strain KRE1, hits give low values",0.964
same,normalized growth,"locus YNR030W, strain Alg12, hits give low values",0.918
same,normalized growth,"locus YOL006C, strain TOP1, hits give low values",0.804
same,normalized growth,"locus YPL055C, strain LGE1, hits give low values",0.928
same,normalized growth,"locus YPL241C, strain CIN2, hits give low values",0.917
same,normalized growth,"locus YPR135W, strain CTF4, hits give low values",0.612 (active)
